High-throughput results from PubChem.
In the library only some 21% were active in any assay of this set; here they are far more common.
AMA1-RON2 inh: qHTS for Inhibitors of AMA1-RON; Towards Development of Antimalarial Drug Lead: Primary Screen. Plasmodium falciparum AMA1 (3D7) - RON2 peptide interaction. AID 720542, 2013. Potency, µM (highest dose often 58.2 µM), actives largely listed as inhibitors. 360,000 tested, 0.2% active. AlphaScreen AMA1-biotinylated RON2 peptide binding; further: nearly all actives have a fitted effect of over 45% in size
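AMA1 (3D7) with his tag at 25 nM final met compounds first, then biotinylated RON2 peptide at 25 nM; detection used donor plus acceptor beads, 10 µg/mL apiece, read by AlphaScreen after 30 min at room temperature.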
Shiga inhibitor: A qHTS for Small Molecule Inhibitors of Shiga Toxin; AID 2315, 2010; inhibition, % at 38.7 µM; 290,000 tested, 9.2% active; Vero cells, Shiga toxin protein synthesis inhibition reporter; in the data active means inhibition mostly above about 28%, no sharp cut-off; inactive means mostly below about 43%
HCV inh: qHTS Assay for Inhibitors of Hepatitis C Virus (HCV); Huh7.5.1 HCVcc-Cre infection, luciferase reporter, 44 h; Potency, µM (titrated, usually from 41.8 µM), hits mostly inhibitors; 340,000 tested, 3.4% active; AID 651820, 2012
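Luciferase read-out (15 sec integration) after a 15 min room-temperature substrate step quantifies HCVcc-Cre infection. Cells, 1,000 per well, had compound added 4 h post-plating, then virus at ~0.5 moi, and were cultured 44 h.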
Pf growth 96h: Primary qHTS for delayed death inhibitors of the malarial parasite plastid, 96 hour incubation; P. falciparum luciferase reporter growth, 96 h; Potency, µM (highest dose often 28.7 µM), hits mostly inhibitors; 320,000 tested, 6.9% active; AID 504834, 2011
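Compounds incubated with erythrocytes infected by luciferase-expressing P. falciparum (2% hematocrit, 0.05% parasitemia final) for 96 hours, 37 C in 5% CO2. Growth inhibition scored as decreased luciferase luminescence.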
CHX counter: Cycloheximide Counterscreen for Small Molecule Inhibitors of Shiga Toxin. max response, %. cell reporter, cycloheximide protein synthesis inhibition counterscreen. 300,000 tested, 12% active; in the data active means max response mostly above about 13%, no sharp cut-off; inactive means mostly below about 14%; further: read at 38.3 µM for the half of the compounds with a filed dose
Pf growth 48h: Primary qHTS for delayed death inhibitors of the malarial parasite plastid, 48 hour incubation | P. falciparum luciferase growth in erythrocytes, 48 h | Potency, µM (top dose mostly 28.7 µM), usual class: inhibitors | 310,000 tested, 5.9% active | AID 504832, 2011
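Luciferase-expressing P. falciparum in infected erythrocytes (2% hematocrit, 0.1% parasitemia final) in RPMI 1640/0.5% Albumax were exposed to compound for 48 hours at 37 C, 5% CO2; growth read as luminescence.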
Large screens that a line does not name were inactive. Unless noted, the call rests on the fitted dose curve; in most records, active means well fitted curve in the direction sought with a large enough effect; inconclusive means small, poorly fitted or top-dose-only effect, or another doubt; inactive means no such curve, though single readings can be large; an effect the other way counts as inactive or inconclusive.

CCC(C)C(=O)N1CCCC(c2nc(-c3cccs3)no2)C1 (stereo not drawn)	Shiga inhibitor 101, CHX counter 31 (no result: Pf growth 96h)
CCn1c(-c2cccnc2Cl)nc2cc(Cl)c(Cl)cc21	Shiga inhibitor 78, CHX counter 40
NC(=O)C1O[C@@H](O)[C@H](O)[C@@H](O)[C@H]1O (stereo partly drawn)	none (no result: AMA1-RON2 inh, HCV inh, Pf growth 96h, Pf growth 48h)
COc1ccc(C(=O)Nc2ccc3c(c2)OCCO3)c(OC)c1	none (no result: Shiga inhibitor, HCV inh, Pf growth 96h, CHX counter, Pf growth 48h)
Cc1ccc(C(=O)N/N=C\c2ccc(-c3ccc(Cl)cc3)o2)cn1	HCV inh 11µM
C/C(=N\NC(=O)c1nnn(-c2nonc2N)c1CN(C)c1ccccc1)c1cccnc1	none
COC(=O)c1ccc(COC(=O)c2ccccn2)cc1	Shiga inhibitor 86, CHX counter 38 (no result: Pf growth 96h)
CN(C)c1ccc(/C=C/c2ccc3ccccc3[n+]2C)cc1	AMA1-RON2 inh inconclusive, HCV inh 0.891µM, Pf growth 96h inconclusive, CHX counter 19.0, Pf growth 48h 0.828µM
O=C(c1ccccn1)N1CCN(c2cccc(C(F)(F)F)c2)CC1	none
C/C(=N/O)c1ccccn1	Pf growth 48h inconclusive
Cc1cc(C(=O)N2CCCC(N3CCN(c4cccc(C(F)(F)F)c4)CC3)C2)c(C)o1 (stereo not drawn)	HCV inh 12.6µM
O=C1NC(c2ccco2)Nc2sc3c(c21)CCN(Cc1ccccc1)C3 (stereo not drawn)	none (no result: Pf growth 48h)
CC(=O)CSc1nnc(-c2ccc3c(c2)OCO3)o1	Shiga inhibitor 36, Pf growth 96h inconclusive, CHX counter 20
CN(C)S(=O)(=O)c1ccc(N2CCCC2)c(C(=O)N2CCC(C(N)=O)CC2)c1	HCV inh inconclusive, Pf growth 96h inconclusive (no result: Shiga inhibitor, CHX counter)
CCCOC(=O)c1ccc(NC(=O)COC)cc1	Shiga inhibitor 50 (no result: Pf growth 48h)
O=C(C[C@@H]1C/C=C\C[C@@H](Cc2ccc(F)cc2)C(=O)OCCNC1=O)N[C@H](CO)Cc1ccccc1	none (no result: Shiga inhibitor, Pf growth 96h, CHX counter, Pf growth 48h)
CN(C)S(=O)(=O)c1ccc(NC(=O)Cn2nc(-c3ccc4c(c3)OCCO4)ccc2=O)cc1	none (no result: Shiga inhibitor, Pf growth 96h, CHX counter, Pf growth 48h)
COc1ccc(-c2nc3n(n2)C(c2cccnc2)C(C(N)=O)=C(C)N3)cc1 (stereo not drawn)	Pf growth 96h 11.7µM
O=C(NC1C(=O)NNC1c1ccccc1)c1ccccc1 (stereo not drawn)	Shiga inhibitor 115.6, CHX counter 21.2
O=c1[nH]c(C2CCN(S(=O)(=O)c3ccccc3C(F)(F)F)CC2)nc2c1nnn2Cc1cccc(F)c1	Pf growth 96h inconclusive, Pf growth 48h 2.6µM
O=C(Nc1nnc(SCCN2CCOCC2)s1)C1CC(=O)N(c2ccccc2)C1 (stereo not drawn)	Pf growth 96h inconclusive
O=C(NN1c2ccccc2CCc2ccccc21)c1ccccc1Br	Pf growth 96h 12µM, Pf growth 48h inconclusive
COCCN(Cc1cn(C)nc1-c1ccccc1F)C(C)C	Pf growth 96h 9.3µM
CCN(CC(=O)NCC1CCCO1)S(=O)(=O)c1ccc2ccccc2c1 (stereo not drawn)	HCV inh inconclusive
CCc1ccc(Nc2ncnc3nc[nH]c23)cc1	Shiga inhibitor 62, CHX counter 27
O=C(Nc1ccc(N2CCOCC2)cc1)c1ccc(COc2ccccc2)cc1	HCV inh inconclusive, Pf growth 96h inconclusive
CCN(CC)C(=O)CSc1nnc(CCCCCNC(=O)OC(C)(C)C)o1	Pf growth 96h 10.4µM, Pf growth 48h inconclusive
O/N=C/c1cc(Cl)ccc1OCc1ccccc1Cl	none
O=c1[nH]c(O)c(N=Nc2ccc(SC(F)F)cc2)c(=O)[nH]1	CHX counter 20
CC1(C)CC2CC(C)(CN2C(=O)CN2C(=O)c3ccccc3C2=O)C1 (stereo not drawn)	none (no result: Pf growth 96h)
Cc1cc2nc(C3CCN(CC4COc5ccccc5O4)CC3)[nH]c2cc1C (stereo not drawn)	HCV inh inconclusive, Pf growth 48h 13µM
CCCSc1nc(NCc2ccco2)c2c3c(sc2n1)COC(C)(C)C3	Shiga inhibitor 46.4, Pf growth 96h inconclusive, Pf growth 48h inconclusive
Cc1cccc(-c2nnc(-c3ccc(N)cc3)o2)c1	Shiga inhibitor 75, CHX counter 35
CCCNc1nc2nc3ccccn3c(=O)c2cc1C(=O)NCCN1CCOCC1	Pf growth 48h 15µM
CC(C)CNC(=O)C1(C)CCCN1C(=O)c1cccnc1Oc1ccccc1 (stereo not drawn)	none (no result: Shiga inhibitor, HCV inh, Pf growth 96h, CHX counter, Pf growth 48h)
O=C1[C@@H]2Cc3c([nH]c4ccccc34)C(c3cccc([N+](=O)[O-])c3)N2C(=O)CN1CCCO (stereo partly drawn)	none
COCCNC(=O)c1cc2oc3ccccc3c2n1C	Shiga inhibitor 89, HCV inh 13µM, CHX counter 62 (no result: Pf growth 96h)
COc1ccc(C)cc1NC(=O)CSc1nnc(COc2ccccc2)n1Cc1ccco1	Pf growth 96h 10.4µM, Pf growth 48h inconclusive
O=c1[nH]c(C2CCN(S(=O)(=O)c3ccc4c(c3)OCCO4)CC2)nc2c1nnn2Cc1c(F)cccc1Cl	none
COc1ccc(S(=O)(=O)Nc2ccc(N3CCOCC3)cc2)cc1	none (no result: Pf growth 48h)
N#Cc1ccccc1OCC(=O)Nc1nc(-c2ccccn2)cs1	none (no result: Shiga inhibitor, HCV inh, Pf growth 96h, CHX counter, Pf growth 48h)
O=C(OCc1ccc(F)cc1Cl)c1ccccn1	CHX counter 20
CCCN1CCN(C(=O)c2c(Cl)cnn2C)CC1	Pf growth 96h inconclusive
COc1cccc(CNC(=O)CCC2CCCN(C(=O)c3cc4ccccc4o3)C2)c1 (stereo not drawn)	Shiga inhibitor 68.0, HCV inh inconclusive, Pf growth 96h inconclusive, CHX counter 47.8
COc1ccc(C2N=C(N)N=C(N)N2c2ccccc2OC)cc1OC (stereo not drawn)	Pf growth 96h inconclusive
CCOC(=O)c1ccc(N/C=C2/CCCC(C)C2=O)cc1 (stereo not drawn)	Shiga inhibitor 51.9, CHX counter 57.3 (no result: Pf growth 48h)
Cc1ccc(/C(O)=C2/C(=O)C(=O)N(CCN3CCOCC3)C2c2cccs2)cc1 (stereo not drawn)	CHX counter 11
CN(CC(=O)Nc1ccccc1Cl)C(=O)c1ccc(COc2ccccc2)cc1	HCV inh inconclusive (no result: Shiga inhibitor, CHX counter)
COc1ccc(NC(=O)C2CC(c3c(F)cccc3Cl)=NO2)cc1OC (stereo not drawn)	CHX counter 21.0 (no result: Shiga inhibitor)
CCc1nnc(NC(=O)CN2CCN(c3nc(-c4ccccc4)cs3)CC2)s1	Pf growth 96h 9.28µM, Pf growth 48h 10.4µM
CC(C)Cc1nnc(NC(=O)c2cc3c(s2)CCC3)s1	Shiga inhibitor 54.6, CHX counter 17.3
COc1ccc(-c2oc(=O)c3cc(OC)c(OC)cc3c2/C=C/c2ccc([N+](=O)[O-])cc2)cc1	none (no result: Shiga inhibitor, Pf growth 96h, CHX counter, Pf growth 48h)
Cc1cc(C(=O)CN2C(=O)C(=O)N(C3CCCC3)C2=O)c(C)n1CCc1ccc(F)cc1	Pf growth 48h inconclusive (no result: Shiga inhibitor, CHX counter)
COc1cccc(/C=N/NC(=O)C(=O)N2CCCCCC2)c1O	CHX counter 21.0
CN1c2ccccc2Oc2nnc(Cl)cc21	none
CC1(C)CC[C@]2(C(=O)O)CC[C@]3(C)C(=CC[C@@H]4[C@@]5(C)CC[C@H](O[C@@H]6O[C@H](C(=O)O)[C@@H](O)[C@H](O[C@@H]7OC[C@H](O)[C@H](O)[C@H]7O)[C@H]6O)C(C)(C)[C@@H]5CC[C@]43C)[C@@H]2C1	HCV inh 11.2µM (no result: Shiga inhibitor, Pf growth 96h, CHX counter, Pf growth 48h)
Cc1ccnc(NS(=O)(=O)c2ccc(NC(=O)C(C)(C)C)cc2)n1	Pf growth 48h 1.9µM
